# Test results reported in the OligoGym collection.
# Molecular target: GATA4
# Assay: pooled miR-30 sensor sort-seq; sequence = guide strand
# Conditions: shRNA
# Further: reference of the scale not given here.
row,Sequence,sensor-assay potency score (higher = more potent)
1,TCGTCAAACATATCGAGATTGG,-0.878
2,TCGACTTCAAGTTTCTTCCCAG,0.0228
3,TTAGATTTATTCAGGTTCTTGG,-0.334
4,TTTGCTATCCTCCAAGTCCCAG,-0.913
5,TTCTGTTGTGTTGTGTTTGTTT,-0.142
6,TTTATTCAGGTTCTTGGGCTTC,-0.422
7,TTTATTTTGAGAGATGTTGGAA,0.35
8,TTCCGCATTGCAAGAGGCCTGG,-0.334
9,TCAAACATATCGAGATTGGGGT,0.14
10,TGGAGCTTCATGTAGAGGCCGC,-0.527

# Molecular target: GCKR
# Assay: as above
# Conditions: shRNA
row,Sequence,sensor-assay potency score (higher = more potent)
1,TTCGCTGTAGAGTCTCTGGTAT,0.0176
2,TTCTGGTTAAACATGTCACTGT,0.368
3,TAGCAGTCGAACAATGTTCTCA,-0.15
4,TTCTTCTCCAGACTGGTGCTGA,-0.0469
5,TAGCTCACGCTGGAACTTCTGG,-0.719
6,ATCTGCTTTGTCTAGATCCTGG,-0.482
7,TGTCGGAATGTTGAACTCCAGT,-1.08
8,TAGGTCGAGAGCAAGAACTCTC,-0.283
9,TATCATCTGACAGTGGCTGGGG,0.728
10,TTTGTCTAGATCCTGGGTCAGT,-0.835
11,TTTGGTGCTTAGCTCACGCTGG,-0.0787
12,TTCCTTCTCATGTGCAACCTGG,-0.464
